This is an account of results in PubChem BioAssay AID504652 (National Center for Advancing Translational Sciences (NCATS), 2011).

The campaign covered roughly 360,000 compounds. About 11,000 (3.1%) were called active. What follows is part of a selection rich in actives, with near analogues and random picks from the rest. Unmarked numbers belong to inactive results. Rule as the data show it: active = activity change below about -30%; inactive = the rest.
% is scaled to controls: 0 for no effect and ±100 for the full control effect.

In the assay the target is D(1A) dopamine receptor (Homo sapiens) (UniProt P21728). Put plainly: Antagonist of Human D 1 Dopamine Receptor: qHTS. As to conditions: HEK293 TREx D1 cells, calcium flux, dopamine EC80; at 10 µM; active compounds read low. Put shortly: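 Inducible Hek293 Trex D1 cells (tetracycline, overnight, 30 C). Calcium dye 30–90 min RT. Antagonist mode: EC80 dopamine added after 180 s compound read.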
Chain of D(1A) dopamine receptor (Homo sapiens) (P21728 whole entry, looked up): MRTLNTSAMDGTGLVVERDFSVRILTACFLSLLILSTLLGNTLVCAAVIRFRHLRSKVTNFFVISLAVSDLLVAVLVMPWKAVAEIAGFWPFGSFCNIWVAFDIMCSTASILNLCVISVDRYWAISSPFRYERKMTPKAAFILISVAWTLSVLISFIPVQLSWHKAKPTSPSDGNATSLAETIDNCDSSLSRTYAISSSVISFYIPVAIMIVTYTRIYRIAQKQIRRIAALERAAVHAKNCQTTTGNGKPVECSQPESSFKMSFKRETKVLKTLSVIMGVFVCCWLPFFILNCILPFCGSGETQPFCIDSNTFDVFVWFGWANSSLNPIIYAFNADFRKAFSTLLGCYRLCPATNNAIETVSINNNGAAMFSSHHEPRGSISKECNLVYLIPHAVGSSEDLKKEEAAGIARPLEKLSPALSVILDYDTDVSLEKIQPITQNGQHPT
For orientation: In qHTS, concentration-response curves come from the screen itself.
In the case of `Cc1ccc2c(c1)N(CC(=O)NCC1CCCO1)C(=O)CO2` (stereo not given), the activity change, negative = inhibition is -13.8%.
The figure for `COc1ccc2c(C)cc(SCC(=O)NCC3CCCO3)nc2c1` (stereo not given) is -21.4%; for `CC(=O)Nc1cc(C(=O)NCc2ccc(F)cc2Cl)ccc1Sc1ccc(Cl)cc1` it is 9.87%; for `N/C(=N\OC(=O)Nc1ccccc1)c1ccno1` it is -30.9% (active).
As to `CN1CCN(S(=O)(=O)c2ccc(NC(=O)C3CCCO3)cc2)CC1` (stereo not given), the activity change, negative = inhibition was -2.7%.
The figure for `Cc1c(Cl)cccc1NC(=O)N1CCN(C(=O)c2nsc3ccccc23)CC1` is -9.22%.
For `CC(=O)N/N=C(\C)c1ccc(Br)cc1Br`, the activity change, negative = inhibition is 25.3%.
`Cc1ccccc1C(=O)N1CCN(c2ccc(NC(=O)c3cccs3)cc2)CC1`: the activity change, negative = inhibition was -61.2% (active).
For `CCOc1ccc(CNC(=O)c2ccc(CS(=O)c3ccccc3)o2)cc1` (stereo not given) the value was -7.56%; for `CCS(=O)(=O)n1nc(-c2ccc(OC)cc2)nc1SC`, -19.3%; for `NS(=O)(=O)c1ccc(NS(=O)(=O)/C=C/c2ccccc2)cc1`, 4.29%.
On to `O=C(CSc1n[nH]c(-c2cccnc2)n1)Nc1ccc(Cl)cc1`, for which the activity change, negative = inhibition was 24.7%.
The figure for `CC(=O)c1ccc(N2CCN(C(=O)CCc3ccccc3)CC2)cc1` is 3.26%; for `COc1cccc(Cn2c(CNS(=O)(=O)c3ccc(Cl)s3)nc3cccnc32)c1` it is 25.3%; for `CCOc1cc(NC(=S)NCCCOC)c(OCC)cc1NC(=O)c1ccco1` it is -35.1% (active).
`O=C(COc1ccccc1)NCc1ccc2c(c1)CCN2C(=O)c1ccc(F)cc1`: the activity change, negative = inhibition is -7.02%.
Turning to `COc1ccc(N(C)C(=O)C2CCN(S(=O)(=O)c3cc(Br)cc4c3N(C(C)=O)CC4)CC2)cc1`, the activity change, negative = inhibition was 6.85%.
The figure for `COC(=O)c1sc2ncccc2c1-n1c(C)ccc1C` is 1.1%.
As to `COc1ccccc1C(=O)OCC(=O)NCCNC(=O)COC(=O)c1ccccc1OC`, the activity change, negative = inhibition was 9.27%.
For the molecule `COc1ccc(NC(=O)/C(Cl)=C(/Cl)S(=O)Cc2ccc(C)cc2)cn1` (stereo not given), the activity change, negative = inhibition is -37.4% (active).
On to `CCOc1ccc2oc(=O)cc(CN3CCN(C(=O)c4ccc(F)cc4)CC3)c2c1`, for which the activity change, negative = inhibition was -25%.
The figure for `Cc1cc(C)cc(NC(=O)c2cnc3sc(N4CCCC4)nn3c2=O)c1` is -28.3%; for `CC1Cc2cc(S(=O)(=O)CCC(=O)Nc3ccc(F)c(Cl)c3)ccc2N1C(=O)C1CC1` (stereo not given) it is -8.79%; for `COc1ccc(CN2CCCC(C(=O)c3ccc(Cl)cc3)C2)cc1Cn1cncn1` (stereo not given) it is -13.5%.
The figure for `COc1ccc(C(CC(=O)Nc2ccc(C)cc2)NC(=O)C(F)(F)F)cc1` (stereo not given) is -43.5% (active); for `CC(=O)c1cc(C#N)c(N2CC(C)OC(C)C2)nc1C` (stereo not given) it is -0.422%.
The figure for `O=C(CSc1nnc(Nc2ccccc2F)s1)NC1CCCC1` is -3.18%; for `Cc1nc2ccc(S(=O)(=O)NC(C(=O)NCc3ccccc3Cl)C(C)C)cc2s1` (stereo not given) it is 18.5%.
`O=C(Cc1ccc(Cl)cc1)NCC(c1cccs1)S(=O)(=O)c1ccc(Cl)cc1` (stereo not given): the activity change, negative = inhibition is 4.53%.
For `Cc1ccc(C2c3[nH]c4ccccc4c3CCN2C(=O)c2cccc(C)c2)cc1` (stereo not given) the value was -0.549%.
With `CCc1ccc(NC(=O)N2CCN(C(=O)c3nsc4ccccc34)CC2)cc1`, the activity change, negative = inhibition is -22.5%.
For `COc1ccc(CC(=O)N2N=C(C)CC2(O)C(F)(F)F)cc1` (stereo not given) the value was -2.03%; for `COC(=O)C1(C)NC(c2ccc(C)cc2)C2C(=O)N(c3ccc(F)cc3)C(=O)C21` (stereo not given), -8.61%.
The figure for `c1ccc(-n2ncc3c2ncn2c(C4CCCCC4)nnc32)cc1` is -30.2% (active).
As for `Cc1nn(CCOc2ccccc2)c(=O)n1-c1ccccc1F`, the activity change, negative = inhibition was -11.9%.
For `COc1ccc(C2(Nc3cccc(F)c3)C(=O)c3ccccc3C2=O)cc1` the value was -16%.
The figure for `Cc1ccc2nc(C)c3c(c2c1)N(c1ccccc1)CC3` is -47.3% (active); for `O=[N+]([O-])c1ccc(NCCCO)c(C(F)(F)F)c1` it is 6.05%.
As for `CCS(=O)(=O)N1CCc2cc(C(=O)NCc3ccc(C)cc3)ccc21`, the activity change, negative = inhibition was -4.2%.
For `COc1ccc(NC(=O)Cn2c(=O)n(Cc3ccc(C(=O)NCc4ccccc4Cl)cc3)c(=O)c3ccccc32)cc1` the value was -5.19%; for `Cc1nn(C(=O)c2c(F)cccc2F)c(C)c1S(=O)(=O)N1CCOCC1`, 10.5%.
Turning to `Cc1ccc(NC(=O)c2ccc3[nH]c(C)cc(=O)c3c2)c(C)c1`, the activity change, negative = inhibition was -2.41%.
For `CCOc1ccccc1C(=O)Nc1ccc2c(c1)N(C)C(=O)c1ccccc1S2`, the activity change, negative = inhibition was -16.7%.
As for `Cn1cccc1/C=C1\SC(=S)N(NC(=O)c2ccc(Cl)cc2)C1=O`, the activity change, negative = inhibition is -34% (active).
As to `CCOc1ccc(N(C)S(=O)(=O)c2cc(-c3cnc(C)o3)ccc2OC)cc1`, the activity change, negative = inhibition is -5.97%.
